Experimental findings from PubChem BioAssay (NCI) are described below.

SMILES strings stand for the structures. About 83,000 compounds went through this panel and 20% of them were active in at least one assay; those are over-represented in the sample as a whole.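 96-well plates, one dose, 48 hours. Percent growth reported; active if below 10.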 Values without a mark were called inactive. The source made the active and inactive calls.

Common to all, as to experiment: NCI-60 one-dose screen, 48 h (100 = growth as untreated, 0 = no growth, -100 = all killed)
One test deals with SK-MEL-2 melanoma. The note with it: 10 µM.
The test system of the next test is SN12C renal. The note with it: 10 µM.
The next test deals with UO-31 renal. The note with it: 10 µM.
The test system of the next test is TK-10 renal. The note with it: 10 µM unless noted.
The next test relates to ACHN renal. The note with it: 10 µM.
For a further test, the system named is CAKI-1 renal. The note with it: 10 µM.
A further test deals with A498 renal. The note with it: 10 µM.
For another test, the system named is CCRF-CEM leukemia. The note with it: 10 µM.
For a further test, the system named is MOLT-4 leukemia. The note with it: 10 µM.
Another test has as its system EKVX NSCLC. The note with it: 10 µM.

Consider `O=C(O)/C=C/c1ccc2c(c1)CCC2`, for which the growth was 110% with SK-MEL-2 melanoma; 95.4% with SN12C renal; 99.7% in the test with UO-31 renal; 107% with TK-10 renal; 107% with ACHN renal; 94.5% with CAKI-1 renal. The growth in the test with A498 renal was 111%; in the test with CCRF-CEM leukemia, 83.5%; with MOLT-4 leukemia, 97.1%.

As for `C=CCCCCCCCCCOC(C)=O`, the growth in the test on SK-MEL-2 melanoma is 98.5%; in the test on SN12C renal, 98.8%; in the test with UO-31 renal, 92.4%; in the test on TK-10 renal, 91.5%; with ACHN renal, 110%; with CAKI-1 renal, 104%. Moreover, the figures for the growth with A498 renal, with CCRF-CEM leukemia and in the test on MOLT-4 leukemia were 111%, 101% and 103%, respectively.

Consider `COC(=O)c1ccccc1N(C)C`, for which the growth with SK-MEL-2 melanoma is 99.4%; in the test with SN12C renal it was 103%; in the test on UO-31 renal, 87.5%; in the test with TK-10 renal it was 94.8%; in the test on ACHN renal, 113%; with CAKI-1 renal, 96.2%. The growth in the test with A498 renal was 79.6%; with CCRF-CEM leukemia it was 95.5%; with MOLT-4 leukemia, 90.1%.

`CN(C)CCN(C)CC(C)(C)C(=O)/C=C/c1ccc(Cl)cc1`: the growth is -25.6% (active) in the test on SK-MEL-2 melanoma; -19.1% (active) with EKVX NSCLC; 2.97% (active) in the test with SN12C renal; 0.991% (active) in the test with TK-10 renal; -27.3% (active) in the test on ACHN renal; 8.74% (active) in the test with CAKI-1 renal. The growth in the test with A498 renal is 10.4%; with CCRF-CEM leukemia it was -9.31% (active); with MOLT-4 leukemia, -14.7% (active).

As for `CC1(C)S(=O)(=O)OCCOS1(=O)=O`, the growth with SK-MEL-2 melanoma was 115%; in the test with EKVX NSCLC, 94.8%; in the test with SN12C renal, 101%; in the test with TK-10 renal it was 93.2%; with ACHN renal, 106%; with CAKI-1 renal it was 93.9%. Further, the growth with A498 renal was 101%; with CCRF-CEM leukemia it was 78.8%; in the test on MOLT-4 leukemia, 102%.

Consider `Cc1ccc(C(=O)c2ccccc2)c(C)c1`, for which the growth was 108% in the test with SK-MEL-2 melanoma; 105% with EKVX NSCLC; 99.2% in the test on SN12C renal; 109% in the test with TK-10 renal; 103% with ACHN renal; 121% with CAKI-1 renal. The results for the growth in the test with A498 renal and with MOLT-4 leukemia were 104% and 116%, respectively.

As to `CN(C)CCC(=O)c1ccc(O)cc1`, the growth in the test with SK-MEL-2 melanoma is 107%; in the test with EKVX NSCLC, 107%; in the test on UO-31 renal, 87.2%; in the test on TK-10 renal, 106%; with ACHN renal it was 114%; in the test on CAKI-1 renal, 97.1%. Besides, the growth is 99.4% with A498 renal, 109% in the test with CCRF-CEM leukemia and 113% with MOLT-4 leukemia.

Consider `CC1CC(O)C2C3(C)CCCC2(COC3=O)C12CCC1(CCOC1=O)O2` (centres undefined), for which the growth in the test with SK-MEL-2 melanoma was 117%; with SN12C renal, 113%; in the test on UO-31 renal it was 93.3%; in the test on TK-10 renal, 114%; with ACHN renal, 108%; in the test on CAKI-1 renal, 94.7%. For the same molecule, the growth in the test with A498 renal is 71%; in the test with CCRF-CEM leukemia, 104%; in the test on MOLT-4 leukemia, 114%.

On to `O=P(O)(O)OCC(O)CO` (centres undefined), for which the growth in the test with SK-MEL-2 melanoma was 117%; with SN12C renal, 98.5%; with UO-31 renal, 98.7%; in the test with TK-10 renal it was 110%; in the test with ACHN renal it was 101%; in the test with CAKI-1 renal it was 104%. The growth was 108% with A498 renal, 100% in the test on CCRF-CEM leukemia and 103% with MOLT-4 leukemia.

Take `C=CC(O)CCC` (centres undefined): the growth in the test on SK-MEL-2 melanoma is 122%; in the test with SN12C renal, 99.5%; in the test with UO-31 renal, 89.9%; in the test on TK-10 renal it was 102%; with ACHN renal it was 98.5%; with CAKI-1 renal, 92.1%. The figures for the growth with A498 renal, with CCRF-CEM leukemia and in the test on MOLT-4 leukemia were 108%, 98.4% and 110%, respectively.

With `COc1cc2nn(-c3ccccc3N)nc2cc1OC`, the growth in the test with SK-MEL-2 melanoma is 106%; in the test with SN12C renal, 106%; in the test with UO-31 renal, 87.6%; in the test on TK-10 renal, 109%; in the test on ACHN renal, 109%; with CAKI-1 renal, 85.6%. The figures for the growth in the test on A498 renal, in the test with CCRF-CEM leukemia and in the test with MOLT-4 leukemia were 82.3%, 101% and 98.9%, respectively.

For the molecule `COc1cc(C2c3cc4c(cc3C3OC(=O)C2C3CO)OCO4)cc(OC)c1OC` (centres undefined), the growth with SK-MEL-2 melanoma is 7.33% (active); in the test on SN12C renal it was 23.8%; in the test on UO-31 renal it was 38.2%; in the test on TK-10 renal it was 49.6%; in the test with ACHN renal, 24.9%; in the test on CAKI-1 renal it was 37.4%. Moreover, the figures for the growth in the test on A498 renal, with CCRF-CEM leukemia and in the test on MOLT-4 leukemia were -7.83% (active), -7.15% (active) and -9.4% (active), respectively.

With `c1cc2cccc3c4cccc5cccc(c(c1)c23)c54`, the growth in the test with SK-MEL-2 melanoma was 98.7%; in the test on EKVX NSCLC, 104%; in the test on SN12C renal, 98.6%; in the test with TK-10 renal it was 102%; in the test on ACHN renal, 102%; in the test on A498 renal it was 116%. In addition, the growth is 103% with CCRF-CEM leukemia and 105% with MOLT-4 leukemia.

As for `CCCCNC(=O)C(=O)NCCCC`, the growth in the test with SK-MEL-2 melanoma was 123%; with EKVX NSCLC, 95.5%; in the test with SN12C renal, 98.8%; with TK-10 renal, 96.4%; in the test with ACHN renal, 110%; in the test with CAKI-1 renal, 91.8%. Moreover, the results for the growth with A498 renal, in the test on CCRF-CEM leukemia and in the test with MOLT-4 leukemia were 114%, 101% and 129%, respectively.
